# Measurements from PubChem BioAssay (NCI).
# This is part of a sample that, as a whole, favours compounds with a hit. Of some 79,000 tested, about 15% had one in any assay. Values without a mark were called inactive. Active and inactive are the calls of the source. Rule as the data show it: active = growth inhibition above about 70%; inactive = the rest. Where a SMILES comes first, the peptide text is derived from it. [ ]: non-standard residue; d: D form. The star is where a group is joined. mTyr = N[CH](Cc1cccc(O)c1)C(=O)O; Cbz = O=C(OCc1ccccc1)*; OBn = c1ccc(CO*)cc1
# Columns and labels:
# [1] = NCI Yeast Anticancer Drug Screen. Data for the rad50 strain (AID 155);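 also: 0% = growth of vehicle-only cultures of the same strain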; settings: S. cerevisiae rad50 strain growth inhibition, stronger effect = higher value
# Outline: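 Inhibition values express reduced yeast growth in compound-treated cultures relative to vehicle-treated controls.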
# [2] = NCI Yeast Anticancer Drug Screen. Data for the mec2-1 strain (AID 157); settings: S. cerevisiae mec2-1 strain, stronger effect = higher value
# Outline: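 Yeast mec2-1 mutant treated with compound. Readout: growth inhibition vs vehicle controls.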
# [3] = NCI Yeast Anticancer Drug Screen. Data for the sgs1 mgt1 strain (AID 161);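 also: 0% = growth of cultures given vehicle only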; settings: S. cerevisiae sgs1 mgt1 strain, stronger effect = higher value
# Outline: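 Read-out: growth inhibition vs vehicle controls. Cells: mutant yeast strain deficient in DNA damage repair.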
# [4] = NCI Yeast Anticancer Drug Screen. Data for the cln2 rad14 strain (AID 165);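 also: 0% = growth equal to vehicle treated cultures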; settings: S. cerevisiae cln2 rad14 strain, stronger effect = higher value
# Outline: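 cln2 rad14 yeast strain; compound exposure; growth inhibition read vs vehicle controls.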
# [5] = NCI Yeast Anticancer Drug Screen. Data for the bub3 strain (AID 167); settings: S. cerevisiae bub3 mutant strain, stronger effect = higher value
# Outline: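 Steps: expose the mutant yeast strain to compound; grow alongside vehicle-treated cultures; measure growth; express inhibition against the vehicle cultures.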
# [6] = NCI Yeast Anticancer Drug Screen. Data for the mlh1 rad18 strain (AID 175); settings: S. cerevisiae mlh1 rad18 strain growth inhibition, stronger effect = higher value
# Outline: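 Yeast w/ defined DNA-repair lesions; compound exposure; growth vs vehicle controls → % inhibition.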
# [7] = at 5.0 µM (retest, dose inferred, filed as 0.5)
# [8] = at 50.0 µM (retest, dose inferred, filed as 5.0)
SMILES,"growth inhibition [1, 7]","growth inhibition [1, 8]",growth inhibition ([1]; at 50.0 µM),"growth inhibition [2, 7]","growth inhibition [2, 8]",growth inhibition ([2]; at 50.0 µM),"growth inhibition [3, 7]","growth inhibition [3, 8]",growth inhibition ([3]; at 50.0 µM),"growth inhibition [4, 7]","growth inhibition [4, 8]",growth inhibition ([4]; at 50.0 µM),"growth inhibition [5, 7]","growth inhibition [5, 8]",growth inhibition ([5]; at 50.0 µM),"growth inhibition [6, 7]","growth inhibition [6, 8]",growth inhibition ([6]; at 50.0 µM)
Cc1nnc(NS(=O)(=O)c2ccc(N=Nc3cc(N=Nc4ccc(S(=O)(=O)Nc5nnc(C)s5)cc4)c4c(NC(=O)C(Cl)Cl)cccc4c3OC(=O)C(Cl)Cl)cc2)s1 (tested in a mixture with another compound),90% (active),-11%,51.8%,92% (active),24%,53.6%,89% (active),-9%,69.5%,90% (active),6%,65.8%,91% (active),-3%,58.2%,80% (active),-44%,79.5% (active)
C=C1OC(=O)C(=O)N1CC(=O)O,-156%,-170%,-1.35%,-50%,-54%,5.4%,-61%,-70%,-5.5%,-54%,-69%,44.9%,-70%,-82%,-6.45%,-139%,-119%,4.05%
CC(C)C1=CC(=O)C(C)(C2C(O)CC3(C)C4CC=C5C(CCC(O)C5(C)C)C4(C)C(=O)CC23C)O1 (stereo unspecified),65%,80% (active),73.2% (active),78% (active),87% (active),74.5% (active),64%,74% (active),68.8%,54%,83% (active),75% (active),78% (active),86% (active),62.2%,85% (active),89% (active),69.4%
COC(=O)C(Cc1cccc(O)c1)NC(=O)C(CC(=O)OCc1ccccc1)NC(=O)OCc1ccccc1 (stereo unspecified) (Cbz-Asp(OBn)-[mTyr]-OMe; configuration not given here),-12%,70% (active),77.2% (active),-6%,21%,74.8% (active),2%,87% (active),85.7% (active),9%,64%,89.8% (active),-10%,55%,91% (active),-4%,75% (active),80.9% (active)
Cc1ccc(S(=O)(=O)NNc2nc(N3CCOCC3)nc(N3CCOCC3)n2)cc1,1%,-4%,28.1%,2%,2%,15.4%,10%,6%,63%,3%,-8%,70.6% (active),-1%,-1%,17.9%,0%,-4%,26.3%
CC(C)c1cc(=O)c2cc3[nH]c4ccccc4c3cc2[nH]1,-2%,92% (active),49.9%,-2%,87% (active),52.8%,-69%,96% (active),50.9%,-18%,81% (active),68.5%,-2%,94% (active),10.6%,-9%,86% (active),54.2%
CC/C(=C(\CC)c1ccc(O)c(CN(CC)CC)c1)c1ccc(OC)cc1,-1%,68%,99.4% (active),15%,62%,99.7% (active),-31%,92% (active),99.6% (active),-1%,80% (active),99.5% (active),0%,65%,99.4% (active),5%,99% (active),99.5% (active)
O=C(C[n+]1ccccc1Cl)c1ccc(Oc2ccc(C(=O)C[n+]3ccccc3Cl)cc2)cc1,-34%,0%,90.6% (active),-5%,-18%,83.2% (active),-11%,-11%,30.5%,-14%,-15%,91.9% (active),-40%,-28%,89% (active),-33%,-48%,80.7% (active)
CCOC(=O)CC1=NC(=Nc2ccc(Cl)c(Cl)c2)SC1,0%,95% (active),96.2% (active),-3%,98% (active),99% (active),0%,98% (active),99.1% (active),-5%,94% (active),96.6% (active),4%,98% (active),97.7% (active),-2%,98% (active),98.3% (active)
CCSc1c2ccccc2nc2c(OC)ccc(OC)c12,3%,70% (active),88.7% (active),-3%,23%,35.4%,-7%,30%,63.1%,-7%,-7%,48.7%,-7%,20%,39.4%,-3%,54%,90.3% (active)
C1CCC(C2CCC(N3CCCCC3)CC2)CC1 (stereo unspecified),60%,78% (active),85% (active),45%,77% (active),51.4%,58%,86% (active),82.3% (active),63%,62%,75.6% (active),63%,84% (active),72.8% (active),67%,87% (active),79.4% (active)
N#C/C(=C\c1cccnc1)c1csc2ccccc12,2%,86% (active),95.3% (active),8%,91% (active),88.8% (active),2%,85% (active),75.2% (active),1%,83% (active),73% (active),1%,83% (active),94.2% (active),-5%,88% (active),94.4% (active)
O=C1C=CC(=O)N1c1ccc(Cl)cc1,79% (active),97% (active),91.6% (active),79% (active),99% (active),93.1% (active),95% (active),100% (active),92.8% (active),54%,101% (active),84.8% (active),101% (active),100% (active),92.1% (active),80% (active),99% (active),92% (active)
CCCCCCCCCCCCCCCC1(OC)C[N+](C)(C)CCO1 (stereo unspecified),99% (active),99% (active),99.5% (active),100% (active),100% (active),99.7% (active),99% (active),100% (active),99.7% (active),100% (active),100% (active),99.5% (active),99% (active),99% (active),99.7% (active),99% (active),100% (active),99.7% (active)
N#CC(C#N)=C(C1CC1)C1CC1,-76%,96% (active),0.4%,-42%,94% (active),-2.5%,-47%,96% (active),-1.9%,-56%,92% (active),41.4%,-59%,93% (active),11.8%,-95%,94% (active),-21.9%
c1ccc(NNc2ccc3ccccc3n2)cc1,3%,96% (active),38.6%,-21%,2%,44.6%,-3%,18%,77.2% (active),-6%,-1%,39%,24%,85% (active),77.6% (active),0%,40%,65.8%
CC(C)(C)CC(=O)O,8%,9%,5.05%,5%,3%,18.1%,-5%,2%,29.1%,-2%,-4%,27.1%,2%,13%,26.9%,7%,8%,-2.2%
